Laboratory results from PubChem BioAssay (Tox21).
Results filed as inconclusive are left out. Entries that show only a call come without a potency. Active and inactive are the calls of the source. Calls come from the whole dose curve; as a rule, active = well fitted cell-killing curve with a large enough effect in the repeat runs; inconclusive = weak or mixed curves, or effect the other way; inactive = no such curve, though single readings can be large or run the other way. Starred links: 1 amine or outer side, 2 acyl side, 3 side chain; linkers in the order of their positions; H or OH if unused. Positions of bridges follow the written chain, without caps; N, C: chain ends. Non-standard residues stand in square brackets, D forms with d. Residues, ends and D or L forms follow the SMILES beside them. *: point of attachment. X5 = NC1=N[C@@H]([C@H](N[*:1])C(=O)[*:2])C[C@H](O)N1; ΔAla(Z-3-ureido) = NC(=O)N/C=C(\N)C(=O)O; β3hOrn = NCCC[C@H](N)CC(=O)*; Dap = NC[C@H](N)C(=O)O

Assay: qHTS assay to identify small molecule antagonists of the thyroid receptor (TR) signaling pathway - cell viability counter screen (AID 743064); note: nearly all actives have a fitted effect of over 50% in size
Settings: GH3.TRE-Luc viability, CellTiter-Fluor, 24 h; series mostly up to 70.3 µM
Summary of the method: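 GH3.TRE-Luc rat pituitary cells carrying a TRE-luciferase reporter were treated with compound plus 1 nM T3 (final) for 23.5 h at 37 °C. Viability was then read in the same wells by CellTiter-Fluor fluorescence after a further 30 min.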
Potency is the fitted concentration of half-maximal effect.

SMILES	Potency
CCCN(CC)C(CC)C(=O)Nc1c(C)cccc1C (centres undefined)	inactive
Cc1ccc(/C(=C\CN2CCCC2)c2cccc(/C=C/C(=O)O)n2)cc1	inactive
CN[C@@H]1[C@@H](O)[C@@H](O[C@@H]2[C@@H](O)[C@H](OC3OC(CN)=CCC3N)[C@@H](N)C[C@H]2N)OC[C@]1(C)O (some centres undefined)	inactive
Cn1cc(NC(=O)c2cc(NC(=O)c3cc(NC=O)cn3C)cn2C)cc1C(=O)NCCC(=N)N	inactive
CS(=O)(=O)Nc1cc2occ(NC=O)c(=O)c2cc1Oc1ccccc1	inactive
O=c1[nH]cnc2[nH]cc(CN3CCCCC3)c12	inactive
C[C@]12C=CC(=O)C=C1CC[C@@H]1[C@@H]2[C@@H](O)C[C@@]2(C)[C@H]1CC[C@]2(O)C(=O)COC(=O)CCC(=O)O	inactive
CNC[C@@H]1CC[C@@H](N)[C@@H](O[C@H]2[C@H](O)[C@@H](O[C@H]3OC[C@](C)(O)[C@H](NC)[C@H]3O)[C@H](N)C[C@@H]2N)O1	inactive
C=C1CC2C3CCC4=CC(=O)C=C[C@]4(C)[C@@]3(F)[C@@H](O)C[C@]2(C)[C@@]1(O)C(=O)COC(C)=O (some centres undefined)	inactive
O=C(NOC[C@H](O)CO)c1ccc(F)c(F)c1Nc1ccc(I)cc1F	inactive
NCCC(=O)[N-][C@@H](Cc1cnc[nH]1)C(=O)O.[Zn]	inactive
OCC(O)COc1ccc(Cl)cc1 (centres undefined)	inactive
C[C@H]1C[C@H]2[C@@H]3CCC4=CC(=O)C=C[C@]4(C)[C@@]3(F)[C@@H](O)C[C@]2(C)[C@@]1(O)C(=O)CCl	inactive
CCN(CC)c1ccc(N=Nc2ccc(S(=O)(=O)N(C)C)cc2)c(S(=O)(=O)NCC[n+]2ccccc2)c1	inactive
CCC(C)C(C(=O)OCC[N+](C)(CC)CC)c1ccccc1 (centres undefined)	inactive
Cc1c(O)cc2c(c1C)O[C@](C)(CCC[C@H](C)CCC[C@H](C)CCCC(C)C)CC2	inactive
c1ccc2c(CCC3CCNCC3)c[nH]c2c1	18.8 µM (active)
Cc1ccccc1CNc1ncnc2c1ncn2[C@@H]1O[C@H](CO)[C@@H](O)[C@H]1O	inactive
CC(=O)OCC(=O)[C@@]1(O)[C@H](C)C[C@H]2[C@@H]3C[C@H](F)C4=CC(=O)C=C[C@]4(C)[C@H]3[C@@H](O)C[C@@]21C	inactive
CC(C)(C)CC(=O)OCC(=O)[C@@]12OC(C)(C)O[C@@H]1C[C@H]1[C@@H]3CCC4=CC(=O)C=C[C@]4(C)[C@@]3(F)[C@@H](O)C[C@@]12C	inactive

SMILES	Potency
CC(=O)N[C@@H](CC(=O)N[C@@H](CCC(=O)O)C(=O)O)C(=O)O	inactive
C=C1c2c(Cl)ccc(O)c2C(O)=C2C(=O)[C@]3(O)C(O)=C(C(N)=O)C(=O)[C@@H](N(C)C)[C@@H]3[C@@H](O)[C@H]12	inactive
CCCCCCCCCCCCCCCC(=O)OC[C@@H](COP(=O)([O-])OCC[N+](C)(C)C)OC(=O)CCCCCCCCCCCCCCC	inactive
C[N+](C)(CCCCCC[N+](C)(C)C1c2ccccc2-c2ccccc21)C1c2ccccc2-c2ccccc21	inactive
Cc1cc(Nc2ccccc2C(=O)O)ccc1Cl	inactive
NCCC[C@H](N)CC(=O)N[C@H]1CNC(=O)[C@H]([C@H]2C[C@H](O)NC(N)=N2)NC(=O)/C(=C/NC(N)=O)NC(=O)[C@H](CO)NC(=O)[C@H](CO)NC1=O (β3hOrn-[Dap]SS[ΔAla(Z-3-ureido)][X5]; lactam 1-C)	inactive
CCCCCCCCCCCCCCCCCC(=O)OCCO	inactive
CO[C@H]1[C@@H](O)[C@H](N)[C@@H](O[C@H]2O[C@H]([C@H](C)N)CC[C@H]2N)[C@H](O)[C@@H]1N(C)C(=O)CN	inactive
CCCC(=O)Nc1ncnc2c1ncn2[C@@H]1O[C@@H]2COP(=O)(O)O[C@H]2[C@H]1OC(=O)CCC	inactive
CN(CCO)CC(O)Cn1cnc2c1c(=O)n(C)c(=O)n2C (centres undefined) (tested in a mixture with another compound)	inactive
CCOC(=O)[C@H](CCc1ccccc1)N[C@H]1CCCN2CCC[C@@H](C(=O)O)N2C1=O	inactive
C[C@]12CC[C@@H]3c4ccc(OS(=O)(=O)O)cc4CC[C@H]3[C@@H]1CCC2=O	inactive
O=C[C@H](O)[C@@H](O)[C@H](O[C@H]1O[C@H](CO)[C@@H](O[C@H]2O[C@H](CO)[C@@H](O)[C@H](O)[C@H]2O)[C@H](O)[C@H]1O)[C@H](O)CO	inactive
CC(=O)OC[C@H]1O[C@@H](O[C@H]2[C@H](O)[C@@H](OC(=O)c3ccccc3C(=O)O)[C@H](O)O[C@@H]2COC(C)=O)[C@H](O)[C@@H](OC(=O)c2ccccc2C(=O)O)[C@@H]1O	inactive
CS(=O)(=O)OCCCNCCCOS(C)(=O)=O	inactive
CN=C(NC)NCc1ccccc1	inactive
CC1(C)S[C@@H]2[C@H](NC(=O)C(C(=O)Oc3ccc4c(c3)CCC4)c3ccccc3)C(=O)N2[C@H]1C(=O)O (some centres undefined)	inactive
CS(=O)(=O)NC(=O)CCC/C=C\C[C@H]1C(=O)C[C@@H](O)[C@@H]1/C=C/[C@H](O)COc1ccccc1	inactive
COc1cc(S(C)=O)ccc1-c1nc2ncccc2[nH]1 (centres undefined)	inactive
